KCNQ2 inh: KCNQ2 (rat) channel inhibition | O88943 | CHO-K1 KCNQ2, FluxOR thallium flux, 20 min; stronger effect = lower value | B-score at 10 µM | 310,000 compounds, 1.1% hits | AID 2156;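 active = fluorescence ratio B-score at most minus 3 library SDs, with starting brightness B-score within 2 library SDs, cut at about -5.5 in these data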
KCNQ2 enhance: enhances the rat KCNQ2 potassium channel | O88943 | CHO-K1 KCNQ2, FluxOR thallium flux fluorescence; stronger effect = higher value | B-score at 10 µM | 310,000 compounds, 0.54% hits | AID 2239;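 active = fluorescence ratio B-score at least 3 SD of library B-scores, with initial fluorescence B-score within 3 of them, cut at about 5.3 in these data; same plate scores as AID 2156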;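 note: B-score of peak minus minimum over baseline fluorescence ratio after K+ and Tl+ stimulus; positive B-score means potentiation of KCNQ2 with more thallium influx and brighter signal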
KCNQ2 block conf: rat KCNQ2 channel inhibition, confirmatory screen; KCNQ2-expressing cells, thallium flux; stronger effect = lower value; 1,000 compounds, 57% hits; shares compounds with KCNQ2 inh; activity change, negative = inhibition, % at 10 µM
KCNQ1 spec: KCNQ2 inhibitor that also affects human KCNQ1 channel; shares compounds with KCNQ2 inh; KCNQ1-expressing cells, FluxOR thallium flux fluorescence; stronger effect = lower value; 1,000 compounds, 15% hits; activity change, negative = inhibition, % at 10 µM;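 active = activity change at least 3 SD of negative controls below their mean in both duplicate wells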;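 note: CHO cells stably transfected with KCNQ1 and depolarized by potassium stimulus; peak minus minimum fluorescence over baseline after thallium addition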
CHO parental ctr: activity in parental CHO cells lacking KCNQ2. shares compounds with KCNQ2 inh. thallium flux counter-screen; stronger effect = lower value. activity change, % at 10 µM. 1,000 compounds, 14% hits. AID 493029
KCNQ2 patch conf: confirmation of rat KCNQ2 potassium channel inhibitors; shares compounds with KCNQ2 inh; calls only at 10 µM; 550 compounds, 49% hits; KCNQ2-expressing cells, automated patch clamp current
A number is an active result; n = inactive; x = no result given; + = active, no number. An excerpt weighted towards active compounds, which were near 1.6% of everything screened. Unless noted, the rule behind the calls is not given here.

SMILES	KCNQ2 inh	KCNQ2 enhance	KCNQ2 block conf	KCNQ1 spec	CHO parental ctr	others
Cc1ccc(S(=O)(=O)N[C@H](C(=O)Oc2ccc3c(C(F)(F)F)cc(=O)oc3c2)c2ccccc2)cc1	n	x	x	x	x
CN(CCC#N)C(=O)COC(=O)c1nn(-c2ccccc2)c(=O)c2ccccc12	n	n	x	x	x
CCC(CC)COC(=O)C(C#N)c1nc2ccccc2nc1N1CCN(CC)CC1 (centres undefined)	n	x	x	x	x
CN(C(=O)CN(C)S(=O)(=O)c1ccc(F)cc1)c1c(N)n(Cc2ccccc2)c(=O)[nH]c1=O	n	x	x	x	x
N#Cc1nc(COc2ccc(F)cc2)oc1N1CCC(Cc2ccccc2)CC1	-8.9	n	-42%	-42%	-32%	KCNQ2 patch conf=n
CCc1ccc(CN(C)C(C)C(=O)NCc2ccccc2)cc1 (centres undefined)	n	x	x	x	x
CN(C(=O)/C=C/c1ccc2c(c1)OCO2)c1ccccc1	-6.61	n	-23.0%	n	n	KCNQ2 patch conf=n
Cc1ccc(-c2nc3cnccn3c2Nc2ccc3c(c2)OCO3)cc1	n	x	x	x	x
O=[N+]([O-])c1ccc(OC(F)F)c(/C=N/n2cnnc2)c1	n	n	x	x	x
O=C(CCCCn1c(=O)[nH]c2ccsc2c1=O)NCCc1ccccc1	n	n	x	x	x
Cc1ccc(OCC(=O)N2CCN(c3nnc(-c4ccc(C)cc4)c4ccccc34)CC2)cc1	-7.7	n	-33%	n	n	KCNQ2 patch conf=+
COc1ccc(-c2noc(=O)n2Cc2ccc(C#N)cc2)cc1	n	n	x	x	x
Cc1ccc(Cc2cnc(N3C(=N)SC(C)C3=O)s2)cc1 (centres undefined)	n	n	x	x	x
Cc1ccc(S(=O)(=O)N2CCN(C(=O)COC(=O)c3oc4ccccc4c3C)CC2)cc1	n	n	x	x	x
O=C(CCn1c(=O)[nH]c2ccsc2c1=O)N(CCc1ccccc1)Cc1ccccc1	-7.4	n	-26%	n	n	KCNQ2 patch conf=+
Cc1ccccc1OCc1nc2ccccc2c(=O)n1/N=C/c1ccco1	-8.94	n	-33.0%	n	n	KCNQ2 patch conf=+
C/C(=C/C=N/Nc1nc(N2CCCCC2)nc(N2CCCCC2)n1)c1ccccc1	-7.2	n	-29%	n	n	KCNQ2 patch conf=n
O=C(NCc1ccc2c(c1)OCO2)c1ccc(N2CCCCCC2)c([N+](=O)[O-])c1	n	n	x	x	x
CCN(CCNC(=O)C1CCC(=O)N1Cc1ccc(C)cc1)c1ccccc1 (centres undefined)	n	n	x	x	x
CN1CC(C(=O)Nc2ccc(F)c(Cl)c2)CC1=O (centres undefined)	n	x	x	x	x
COc1ccc(CNc2cc([N+](=O)[O-])ccc2OC)cc1	n	x	x	x	x
Cc1cc(C)cc(NC(=O)C(OC(=O)Cn2cnc3c2c(=O)n(C)c(=O)n3C)c2ccccc2)c1 (centres undefined)	-9	n	-24%	n	n	KCNQ2 patch conf=n
Cc1ccn2c(/C=N/OCc3cccc(F)c3)c(-c3ccc(Cl)cc3)nc2c1	-7.8	n	-18%	n	n	KCNQ2 patch conf=n
NC(=O)C1CCN(CC(=O)Nc2nc(-c3ccccc3)cs2)CC1	n	x	x	x	x
Brc1cccc(CNc2nc3ccccc3n2CCN2CCCCC2)c1	n	x	x	x	x
SMILES	KCNQ2 inh	KCNQ2 enhance	KCNQ2 block conf	KCNQ1 spec	CHO parental ctr	others
O=C(c1ccccc1NS(=O)(=O)c1ccc(F)cc1)N1CCCCC1	n	x	x	x	x
COc1ccc(CCNC(=O)Cn2c(=O)n(-c3ccc(C)c(F)c3)c(=O)c3sccc32)cc1OC	n	n	x	x	x
c1coc(Cn2c(SCc3nc4ccccc4[nH]3)nnc2-c2cccs2)c1	n	x	x	x	x
O=C(NCC(c1ccco1)N1CCc2ccccc2C1)c1cccc([N+](=O)[O-])c1 (centres undefined)	n	x	x	x	x
COc1ccc(/C=N/NC(=O)c2cc(C)on2)c2ccccc12	n	n	x	x	x
CCSc1nnc(-c2cccc(S(=O)(=O)N(CC)CC)c2)n1Cc1ccccc1	-10.3	n	n	n	n
OC(CNCc1ccc(Cl)cc1)(c1ccccc1)c1ccc(F)cc1 (centres undefined)	-7.2	n	-33%	-34%	-32%	KCNQ2 patch conf=n
Cc1ccc2cc(C(c3nnnn3C3CCCC3)N3CCOCC3)c(=O)[nH]c2c1C (centres undefined)	-9.5	n	n	n	n
CCCOC(=O)C1C2C=CC(C3CC23)C1C(=O)OCC(=O)c1ccccc1 (centres undefined)	-9.4	n	n	n	n
Cc1nc(N2CCN(Cc3ccccc3)CC2)nc2c1C(=O)CC(c1ccco1)C2 (centres undefined)	-9.6	n	n	n	n
O=C(O)COc1cccc2nsnc12	n	n	x	x	x
CC(C)(C)NC(=O)NC(=O)CN1CCN(c2ccccc2)CC1	n	x	x	x	x

Screening results: PubChem, Johns Hopkins Ion Channel Center
